Laboratory results reported in PubChem BioAssay (NCI).
Compounds without any hit were thinned out: in the full panel of roughly 83,000, 20% have a hit.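 Single-dose data. Exposure time 48 hours. Values below 10 considered active.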 Active and inactive are the calls of the source.

Experiments:
Experiment in all cases: NCI-60 one-dose screen, 48 h (100 = growth as untreated, 0 = no growth, -100 = all killed)
Conditions in all cases: 10 µM
SK-MEL-2 melanoma = system: SK-MEL-2 melanoma
EKVX NSCLC = system: EKVX NSCLC
SN12C renal = system: SN12C renal
UO-31 renal = system: UO-31 renal
TK-10 renal = system: TK-10 renal
ACHN renal = system: ACHN renal
A498 renal = system: A498 renal
CCRF-CEM leukemia = system: CCRF-CEM leukemia
MOLT-4 leukemia = system: MOLT-4 leukemia

Measured: growth

CCN(CC)CCOc1ccc2c(c1O)C(=O)c1ccccc1C2=O
inactive: SK-MEL-2 melanoma 88.1% | EKVX NSCLC 100% | SN12C renal 76.2% | UO-31 renal 67.3% | TK-10 renal 78% | ACHN renal 56.9% | A498 renal 88.3% | CCRF-CEM leukemia 77.2% | MOLT-4 leukemia 72.3%

CN(C)CCCOc1ccccc1NC1=C(Cl)C(=O)C(Nc2ccccc2OCCCN(C)C)=C(Cl)C1=O
active: SK-MEL-2 melanoma -63.8% | EKVX NSCLC -82% | SN12C renal -86.7% | UO-31 renal -99% | TK-10 renal -98.3% | ACHN renal -98% | CCRF-CEM leukemia -16.5% | MOLT-4 leukemia -33.8%
inactive: A498 renal 65.1%

CCOC(=O)c1cc(C(=O)c2cc(OC)cc(OC)c2)n2nc(C)ccc12
inactive: SK-MEL-2 melanoma 15.9% | EKVX NSCLC 75.5% | SN12C renal 58.1% | UO-31 renal 44.9% | TK-10 renal 65% | ACHN renal 60.5% | CCRF-CEM leukemia 13.7% | MOLT-4 leukemia 29.5%
active: A498 renal -1.92%

COc1cc(C)ccc1Oc1nc(Nc2ccc(N3CCOCC3)cc2)ncc1NC(=O)Nc1cc(C(F)(F)F)cc(C(F)(F)F)c1
inactive: SK-MEL-2 melanoma 88.6% | EKVX NSCLC 80.7% | SN12C renal 58.1% | UO-31 renal 67.5% | TK-10 renal 51.1% | ACHN renal 24.4% | A498 renal 67.8% | CCRF-CEM leukemia 41.9% | MOLT-4 leukemia 19.2%

O=C(Nc1ccc(F)cc1)c1cc2ccccc2cc1O
inactive: SK-MEL-2 melanoma 84.7% | EKVX NSCLC 87.2% | SN12C renal 79.1% | UO-31 renal 63.9% | TK-10 renal 141% | ACHN renal 80.8% | A498 renal 69.2% | CCRF-CEM leukemia 71.6% | MOLT-4 leukemia 46.9%

CN(C)CCC1(c2ccccc2)CCN(C)C1=O (stereo unspecified)
inactive: SK-MEL-2 melanoma 95.4% | EKVX NSCLC 110% | SN12C renal 103% | UO-31 renal 87.4% | TK-10 renal 112% | ACHN renal 102% | A498 renal 94.1% | CCRF-CEM leukemia 103% | MOLT-4 leukemia 95.6%

O=C(CCCCC(=O)Oc1c(Cl)cc(Cl)cc1[N+](=O)[O-])Oc1c(Cl)cc(Cl)cc1[N+](=O)[O-]
inactive: SK-MEL-2 melanoma 93.6% | EKVX NSCLC 93.2% | SN12C renal 105% | UO-31 renal 87.1% | TK-10 renal 91.3% | ACHN renal 105% | A498 renal 114% | CCRF-CEM leukemia 73.6% | MOLT-4 leukemia 78.1%

COc1cc(OC)c2c(=O)c(O)c(-c3ccccc3)oc2c1
inactive: SK-MEL-2 melanoma 87.3% | EKVX NSCLC 83.4% | SN12C renal 73.3% | UO-31 renal 53.8% | TK-10 renal 96.8% | ACHN renal 68% | A498 renal 69.6% | CCRF-CEM leukemia 47.8% | MOLT-4 leukemia 54.3%

Cc1ccc(NCCN(C)CC(C)O)c2c(=O)c3ccc(Cl)cc3sc12 (stereo unspecified)
inactive: SK-MEL-2 melanoma 66.8% | EKVX NSCLC 78.5% | SN12C renal 49.8% | UO-31 renal 51.5% | TK-10 renal 79.1% | ACHN renal 44.6% | A498 renal 73.8% | CCRF-CEM leukemia 20.4% | MOLT-4 leukemia 16.2%

CN1CCN(CCC(=O)Nc2cccc(-n3cc(-c4ccncc4)c(-c4ccc(Cl)c(O)c4)n3)c2)CC1
inactive: SK-MEL-2 melanoma 34.5% | EKVX NSCLC 74.1% | SN12C renal 61.8% | UO-31 renal 46.9% | TK-10 renal 103% | ACHN renal 45.5% | A498 renal 34.5% | CCRF-CEM leukemia 24.9% | MOLT-4 leukemia 25.6%

CC(CN(C)C)Oc1ccc(OC(C)CN(C)C)c2c1C(=O)c1ccccc1C2=O (stereo unspecified)
active: MOLT-4 leukemia 9.9%
inactive: SK-MEL-2 melanoma 41% | EKVX NSCLC 70.7% | SN12C renal 33.5% | UO-31 renal 63.5% | TK-10 renal 42.7% | ACHN renal 28% | A498 renal 59.6% | CCRF-CEM leukemia 28.9%

O=C1c2ccccc2C(=O)c2c1ccc(C(Br)Br)c2Cl
active: SN12C renal -48.5% | ACHN renal -74.1% | CCRF-CEM leukemia -6.37% | MOLT-4 leukemia -1.06%
inactive: SK-MEL-2 melanoma 60.7% | EKVX NSCLC 66.6% | UO-31 renal 52.4% | TK-10 renal 83.9% | A498 renal 108%

CCOC(=O)c1cc(C(=O)c2ccc(Cl)cc2)n2ccc(-c3cc[n+](CC(=O)c4ccc(OC)cc4)cc3)cc12
inactive: SK-MEL-2 melanoma 97.6% | EKVX NSCLC 96.4% | SN12C renal 102% | UO-31 renal 73.5% | TK-10 renal 124% | ACHN renal 96.4% | A498 renal 73.9% | MOLT-4 leukemia 11.1%
active: CCRF-CEM leukemia -3.14%

Cc1c(Cl)cccc1NC(=O)CCCl
inactive: SK-MEL-2 melanoma 103% | EKVX NSCLC 106% | SN12C renal 95.8% | UO-31 renal 86.6% | TK-10 renal 89.3% | ACHN renal 108% | A498 renal 108% | CCRF-CEM leukemia 84.7% | MOLT-4 leukemia 85.3%

CC(=O)Oc1cc(OC(C)=O)c2ccccc2c1OC(C)=O
inactive: SK-MEL-2 melanoma 90.5% | EKVX NSCLC 97.5% | SN12C renal 87.4% | UO-31 renal 62.6% | TK-10 renal 150% | ACHN renal 84.9% | A498 renal 95.2% | CCRF-CEM leukemia 76.7% | MOLT-4 leukemia 69.5%

CN(C)CCOc1cccc(NC2=C(Cl)C(=O)C(Nc3cccc(OCCN(C)C)c3)=C(Cl)C2=O)c1
inactive: A498 renal 77.1%
active: SK-MEL-2 melanoma -73.8% | EKVX NSCLC -92.3% | SN12C renal -76.3% | UO-31 renal -100% | TK-10 renal -100% | ACHN renal -100% | CCRF-CEM leukemia -26.6% | MOLT-4 leukemia -38.5%

CN(C)CCOc1ccccc1NC1=C(Cl)C(=O)C(Nc2ccccc2OCCN(C)C)=C(Cl)C1=O
active: SN12C renal -69.9% | ACHN renal -84.1% | CCRF-CEM leukemia 4.28% | MOLT-4 leukemia -32.4%
inactive: SK-MEL-2 melanoma 82.9% | EKVX NSCLC 16% | UO-31 renal 38.4% | TK-10 renal 85.4% | A498 renal 107%

O=S(=O)(O)c1cccc(Nc2ccc3ccccc3c2)c1
inactive: SK-MEL-2 melanoma 93.7% | EKVX NSCLC 105% | SN12C renal 92.5% | UO-31 renal 68.9% | TK-10 renal 115% | ACHN renal 98% | A498 renal 96.7% | CCRF-CEM leukemia 95.6% | MOLT-4 leukemia 95.3%

S=C(SSC(=S)N(c1ccccc1)c1ccccc1)N(c1ccccc1)c1ccccc1
inactive: SK-MEL-2 melanoma 95.1% | EKVX NSCLC 118% | SN12C renal 94.5% | UO-31 renal 97.1% | TK-10 renal 95.3% | ACHN renal 114% | A498 renal 114% | CCRF-CEM leukemia 87.9% | MOLT-4 leukemia 93.9%

CC(C)CCN(CCC(C)C)CC(=O)Nc1ccc(S(=O)(=O)c2ccc(NC(=O)CN(CCC(C)C)CCC(C)C)cc2)cc1
active: CCRF-CEM leukemia 2% | MOLT-4 leukemia 2.75%
inactive: SK-MEL-2 melanoma 65.4% | EKVX NSCLC 83.1% | SN12C renal 74.6% | UO-31 renal 63.3% | TK-10 renal 96.4% | ACHN renal 69.7% | A498 renal 97.1%

O=C(CN(C1CCCCC1)C1CCCCC1)Nc1ccc(S(=O)(=O)c2ccc(NC(=O)CN(C3CCCCC3)C3CCCCC3)cc2)cc1
active: SK-MEL-2 melanoma -35.4% | EKVX NSCLC -43.6% | ACHN renal -33% | CCRF-CEM leukemia -59.7% | MOLT-4 leukemia -25.2%
inactive: SN12C renal 30.6% | UO-31 renal 10.2% | TK-10 renal 56.1% | A498 renal 89.4%

C1CN(CC2CCC(CN3CCOCC3)O2)CCO1 (stereo unspecified)
inactive: SK-MEL-2 melanoma 107% | EKVX NSCLC 100% | SN12C renal 106% | UO-31 renal 93.6% | TK-10 renal 95.8% | ACHN renal 38.9% | A498 renal 117% | CCRF-CEM leukemia 50.4% | MOLT-4 leukemia 68.2%

CN(C)CCCOc1cccc(NC2=C(Cl)C(=O)C(Nc3cccc(OCCCN(C)C)c3)=C(Cl)C2=O)c1
inactive: A498 renal 44.5%
active: SK-MEL-2 melanoma -65.6% | EKVX NSCLC -95.8% | SN12C renal -69.2% | UO-31 renal -92.7% | TK-10 renal -99.3% | ACHN renal -98.3% | CCRF-CEM leukemia -37.6% | MOLT-4 leukemia -37.1%

COc1cc(-c2nn(-c3ccc(NC(=O)NCCNS(=O)(=O)c4ccc(F)cc4)cc3)cc2-c2ccncc2)ccc1Cl
inactive: EKVX NSCLC 33% | SN12C renal 39.9% | UO-31 renal 31.5% | TK-10 renal 28.1% | ACHN renal 23.7% | MOLT-4 leukemia 11.6%
active: SK-MEL-2 melanoma 8.8% | A498 renal -19.1% | CCRF-CEM leukemia 9.28%

Cc1ccc(NCCNCC(C)(C)O)c2c(=O)c3ccc(Cl)cc3sc12
active: ACHN renal 3.43% | CCRF-CEM leukemia -14.4% | MOLT-4 leukemia -30.7%
inactive: SK-MEL-2 melanoma 57.4% | EKVX NSCLC 71.8% | SN12C renal 34% | UO-31 renal 41.2% | TK-10 renal 74.2% | A498 renal 59%

CN(C)CCCOc1ccc(OCCCN(C)C)c2c1C(=O)c1ccccc1C2=O
active: SK-MEL-2 melanoma -53.4% | SN12C renal 6.55% | TK-10 renal -6.02% | A498 renal -31.9% | CCRF-CEM leukemia 2.78% | MOLT-4 leukemia 5.64%
inactive: EKVX NSCLC 13.6% | UO-31 renal 62.7% | ACHN renal 10.8%

CCN(CC)CCOc1cccc2c1C(=O)c1cccc(OCCN(CC)CC)c1C2=O
inactive: SK-MEL-2 melanoma 32.1% | EKVX NSCLC 53.6% | SN12C renal 27.5% | UO-31 renal 41% | TK-10 renal 47.4% | ACHN renal 17.7% | A498 renal 63% | CCRF-CEM leukemia 22.3%
active: MOLT-4 leukemia 8.32%

O=C(Nc1nc(-c2ccccc2)nc2c1sc(=S)n2-c1ccccc1)C(F)(F)F
inactive: SK-MEL-2 melanoma 104% | EKVX NSCLC 97.2% | SN12C renal 95.3% | UO-31 renal 81.2% | TK-10 renal 117% | ACHN renal 91.3% | A498 renal 80.4% | CCRF-CEM leukemia 80.8% | MOLT-4 leukemia 77.2%

COc1cc(-c2nn(-c3ccc(NC(=O)NCCCNC(=O)c4ccccc4)cc3)cc2-c2ccncc2)ccc1Cl
inactive: SK-MEL-2 melanoma 18% | EKVX NSCLC 51.4% | SN12C renal 54.5% | UO-31 renal 29.6% | TK-10 renal 59.3% | ACHN renal 23.7% | A498 renal 12.7% | CCRF-CEM leukemia 14.5% | MOLT-4 leukemia 23.5%
